Compounds without any hit were thinned out: in the full panel of roughly 79,000, 15% have a hit. Values without a mark were called inactive. Activity calls are given as the source filed them. Cut-off read from the data, not from the text of the source: active = growth inhibition above about 70%; inactive = the rest.
Tests used:
[1] = NCI Yeast Anticancer Drug Screen. Data for the rad50 strain (AID 155);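 note: 0% = growth of vehicle-only cultures of the same strain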; details: S. cerevisiae rad50 strain growth inhibition, active compounds read high
Summary of the method: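 Compounds were tested on a yeast strain with an engineered DNA damage repair alteration; the reported value is growth inhibition normalised to vehicle treatment.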

[2] = NCI Yeast Anticancer Drug Screen. Data for the mec2-1 strain (AID 157); details: S. cerevisiae mec2-1 strain, active compounds read high
Summary of the method: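 Cells of the genetically defined mec2-1 yeast strain are incubated with test compound. Inhibition of growth is calculated against vehicle-treated controls.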

[3] = NCI Yeast Anticancer Drug Screen. Data for the sgs1 mgt1 strain (AID 161);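 note: 0% = growth of cultures given vehicle only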; details: S. cerevisiae sgs1 mgt1 strain, active compounds read high
Summary of the method: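 Read-out: growth inhibition vs vehicle controls. Cells: mutant yeast strain deficient in DNA damage repair.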

[4] = NCI Yeast Anticancer Drug Screen. Data for the cln2 rad14 strain (AID 165);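 note: 0% = growth equal to vehicle treated cultures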; details: S. cerevisiae cln2 rad14 strain, active compounds read high
Summary of the method: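 The screen exposed genetically defined yeast (cln2 rad14) to test compounds and scored growth inhibition relative to vehicle-treated controls.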

[5] = NCI Yeast Anticancer Drug Screen. Data for the bub3 strain (AID 167); details: S. cerevisiae bub3 mutant strain, active compounds read high
Summary of the method: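 Growth of a checkpoint-deficient yeast mutant is measured after compound exposure. Values represent inhibition relative to vehicle.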

[6] = NCI Yeast Anticancer Drug Screen. Data for the mlh1 rad18 strain (AID 175); details: S. cerevisiae mlh1 rad18 strain growth inhibition, active compounds read high
Summary of the method: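 Compound-treated yeast growth, normalised to vehicle controls. Strain bears defined DNA repair mutations.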

[7] = at 5.0 µM (retest, dose inferred, filed as 0.5)
[8] = at 50.0 µM (retest, dose inferred, filed as 5.0)

Row | SMILES | growth inhibition [1, 7] | growth inhibition [1, 8] | growth inhibition ([1]; at 50.0 µM) | growth inhibition [2, 7] | growth inhibition [2, 8] | growth inhibition ([2]; at 50.0 µM) | growth inhibition [3, 7] | growth inhibition [3, 8] | growth inhibition ([3]; at 50.0 µM) | growth inhibition [4, 7] | growth inhibition [4, 8] | growth inhibition ([4]; at 50.0 µM) | growth inhibition [5, 7] | growth inhibition [5, 8] | growth inhibition ([5]; at 50.0 µM) | growth inhibition [6, 7] | growth inhibition [6, 8] | growth inhibition ([6]; at 50.0 µM)
1 | O=C(Nc1ccc(Cl)cc1)NS(=O)(=O)c1c(-c2ccccc2)oc2ccccc2c1=O | 14% | 99% (active) | 92.3% (active) | 6% | 98% (active) | 96.3% (active) | 7% | 99% (active) | 95.5% (active) | 15% | 98% (active) | 93.3% (active) | 0% | 97% (active) | 95.3% (active) | 15% | 98% (active) | 95.3% (active)
2 | COc1ccc(C2C3=C(CCCC3=O)Oc3cc4c(cc32)OCO4)c(OC)c1 (configuration not stated) | 17% | 92% (active) | 3.95% | -3% | 90% (active) | 18.8% | 6% | 92% (active) | -11.7% | 6% | 88% (active) | -6.1% | 8% | 94% (active) | 1.05% | 4% | 92% (active) | 8.95%
3 | CC(C)c1ccc2c(c1)CC[C@H]1[C@](C)(C(=O)O)CCC[C@]21C | -1% | 96% (active) | 91.6% (active) | 2% | 96% (active) | 93% (active) | 10% | 96% (active) | 91.8% (active) | -11% | 96% (active) | 91.3% (active) | -2% | 95% (active) | 90.8% (active) | 9% | 95% (active) | 91.1% (active)
4 | CN(CCCN(CCO)CCO)C1CC(C)(C)N(O)C(C)(C)C1 | 16% | -4% | -4.5% | -1% | 3% | -9.7% | 7% | 10% | -3.5% | -2% | 5% | 14.7% | -3% | 2% | -8.9% | 1% | 9% | 7.2%
5 | COc1cccc2c1C(=O)c1c(O)c3c(c(O)c1C2=O)CC(O)(C(C)=O)CC3OC1CC(NCC2(O)OCC(O)C(O)C2O)C(O)C(C)O1 (configuration not stated) | 54% | 98% (active) | 85.2% (active) | 33% | 98% (active) | 86.5% (active) | 38% | 98% (active) | 79.8% (active) | 38% | 94% (active) | 73.3% (active) | 27% | 98% (active) | 83.2% (active) | 62% | 97% (active) | 87.9% (active)
6 | O=c1[nH]c(C(F)(F)F)c(F)c(=O)[nH]1 | 0% | -2% | 69.3% | 3% | 1% | 93.5% (active) | 2% | 27% | 86.7% (active) | 3% | 5% | 94.1% (active) | -2% | -5% | 63.1% | -2% | -3% | 95% (active)
7 | O=C(C[n+]1ccccc1Cl)c1ccc(Oc2ccc(C(=O)C[n+]3ccccc3Cl)cc2)cc1 | -34% | 0% | 90.6% (active) | -5% | -18% | 83.2% (active) | -11% | -11% | 30.5% | -14% | -15% | 91.9% (active) | -40% | -28% | 89% (active) | -33% | -48% | 80.7% (active)
8 | Cc1cc(I)ccc1NC(=S)Nc1ccccc1F | -3% | 62% | 90.7% (active) | -4% | 79% (active) | 90.5% (active) | -3% | 41% | 86.5% (active) | -19% | 45% | 70% (active) | 5% | 86% (active) | 95.1% (active) | -4% | 68% | 90.7% (active)
9 | CCCCCCSC(=Cc1cccc[n+]1C)SCCCCCC | 98% (active) | 96% (active) | 99.5% (active) | 100% (active) | 98% (active) | 99.7% (active) | 100% (active) | 98% (active) | 99.7% (active) | 99% (active) | 95% (active) | 99.3% (active) | 98% (active) | 94% (active) | 99.5% (active) | 100% (active) | 97% (active) | 99.4% (active)
10 | COc1ccc(/C(Cl)=C(\C=O)c2ccc(Cl)c(Cl)c2)cc1 | 2% | 49% | 99% (active) | 8% | 70% (active) | 98.9% (active) | 13% | 85% (active) | 99.3% (active) | -10% | 55% | 92.5% (active) | 41% | 82% (active) | 97.8% (active) | 27% | 79% (active) | 98.2% (active)
11 | CN(C)c1ccc(/C=C/c2nc3ccccc3[nH]2)cc1 | -2% | 89% (active) | 54% | -9% | 77% (active) | 56.8% | -3% | 89% (active) | 37.1% | -7% | 67% | 16.7% | -10% | 54% | 14.6% | -13% | 97% (active) | 80% (active)
12 | O=C1CCC(Cc2ccc(Br)cc2)C(=O)N1 (configuration not stated) | -4% | 7% | -11.7% | -4% | 1% | 7.2% | 19% | 96% (active) | 93.7% (active) | -3% | 3% | -77.2% | -6% | -1% | -54% | -6% | 5% | -2.1%
13 | COc1ccc(C(O)/C(=N\NC(N)=S)c2nc3ccc([N+](=O)[O-])cc3[nH]c2=O)cc1OC (configuration not stated) | 4% | 97% (active) | 66.1% | 1% | 99% (active) | 28.2% | 4% | 97% (active) | 20.6% | 1% | 98% (active) | 6.55% | 6% | 98% (active) | 22.7% | 0% | 97% (active) | 52.8%
14 | Cc1ccccc1-n1c(N)c(-c2nc3ccccc3[nH]2)sc1=S | 36% | 45% | 81.2% (active) | 22% | 50% | 70.7% (active) | 42% | 57% | 68.2% | 37% | 44% | 70.4% (active) | 41% | 55% | 83.1% (active) | 42% | 61% | 80.2% (active)
15 | COc1ccc(SSc2ccc(OC)n[n+]2[O-])[n+]([O-])n1 | 98% (active) | 99% (active) | 99.3% (active) | 98% (active) | 100% (active) | 99.7% (active) | 93% (active) | 99% (active) | 98.8% (active) | 57% | 97% (active) | 98.3% (active) | 59% | 99% (active) | 99.5% (active) | 72% (active) | 99% (active) | 99.5% (active)
16 | COC(=O)C1(C)CCCC2(C)C3CCC4CC3(C=C4CO)CCC12 (configuration not stated) | 32% | 96% (active) | 53% | 24% | 98% (active) | 43.1% | 35% | 99% (active) | 86.5% (active) | 36% | 91% (active) | 73.5% (active) | 24% | 98% (active) | 80.7% (active) | 41% | 98% (active) | 50.4%
17 | O=S(=O)(C#Cc1ccccc1)c1ccccc1 | 12% | 98% (active) | 99.4% (active) | -11% | 99% (active) | 99.5% (active) | 24% | 99% (active) | 99.4% (active) | 7% | 99% (active) | 99.2% (active) | 3% | 98% (active) | 99.1% (active) | 16% | 99% (active) | 99% (active)
18 | O=[N+]([O-])C1CCCC(C2=CSC3CCCCC3N2)C1 (configuration not stated) | 5% | -7% | 48.2% | -21% | 10% | 80.8% (active) | -26% | -2% | 63.4% | -4% | 16% | 11.1% | 1% | 29% | 86% (active) | -24% | 36% | 37.9%
19 | O=C1C=CCCCC1(c1ccccc1)c1ccccc1 | 2% | 8% | 77.5% (active) | 0% | 14% | 70.3% (active) | 5% | 15% | 85.4% (active) | 9% | 4% | 19.9% | -3% | -6% | 52.2% | -3% | 12% | 73.6% (active)

— PubChem BioAssay (NCI)
